# High-throughput results deposited in PubChem BioAssay by National Center for Advancing Translational Sciences (NCATS).
# TRb SRC2 PPI: inhibitors of human thyroid hormone receptor beta-SRC2 interaction; actives 0.065% (n = 280,000); TRbeta-SRC2 peptide binding, fluorescence polarization; receptor liganded with 1 µM T3; Potency, µM (highest dose often 106 µM), for inactives: at the top dose activity change, negative = inhibition, hits mostly inhibitors; P10828; AID 1469;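 also: potency is read from the fitted curve at half-maximal effect; plate controls were bound peptide for no effect and peptide without receptor for full effect; nearly all actives have a fitted effect of over 50% in size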
# Target sequence (P10828 whole entry, looked up): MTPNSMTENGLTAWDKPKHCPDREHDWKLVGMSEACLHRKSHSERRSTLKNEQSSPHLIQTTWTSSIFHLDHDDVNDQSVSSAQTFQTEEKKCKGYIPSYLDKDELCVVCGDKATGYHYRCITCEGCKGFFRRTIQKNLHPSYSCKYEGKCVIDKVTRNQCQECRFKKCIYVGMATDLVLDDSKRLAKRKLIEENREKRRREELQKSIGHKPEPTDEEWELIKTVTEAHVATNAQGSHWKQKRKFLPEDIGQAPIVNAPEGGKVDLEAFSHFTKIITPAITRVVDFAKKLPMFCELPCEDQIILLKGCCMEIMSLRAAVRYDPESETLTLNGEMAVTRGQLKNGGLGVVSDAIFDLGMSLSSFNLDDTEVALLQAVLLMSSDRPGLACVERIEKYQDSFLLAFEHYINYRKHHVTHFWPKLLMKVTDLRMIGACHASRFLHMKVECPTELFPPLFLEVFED
#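 Fluorescence polarization of 20 nM Texas Red SRC2 peptide (20-aa NR interaction domain) bound to 0.6 uM human TRb ligand-binding domain, with 1 uM T3, after 5 hr at ambient temperature; inhibition seen as decreased polarization.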
# HttQ103 aggreg: mutant huntingtin aggregation inhibition; actives 1.1% (n = 220,000); PC12 HttQ103-GFP aggregates, Acumen cytometry, 40 h; AID 1688; Potency, µM (top dose mostly 46.1 µM), inactives show at the highest dose activity change, negative = inhibition, most hits filed as inhibitors; also: potency is read from the fitted curve at half-maximal effect; % is scaled to controls: 0 for no effect and ±100 for the full control effect; nearly all actives have a fitted effect of over 60% in size
#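 Read-out: GFP aggregate count by laser scanning cytometer (488 nm excitation, 500-530 nm emission, 1–25 µm objects >6 SD above background). Cells: PC12, inducible HTTex1-Q103-GFP, 100 nM tebufenozide; compounds titrated.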
# Coupling enz: inhibits coupling enzyme system, counter-screen for aldolase hits; activity change, negative = inhibition, % at 58.2 µM, hits read low; AID 2472; actives 0.67% (n = 290,000); coupling enzyme system counterscreen, AmpLite Red fluorescence; in the data active = activity change below about -30%; also: % is scaled to controls: 0 for no effect and ±100 for the full control effect
#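 Final compound at 57.5 uM, incubated 10 min at RT with coupling enzyme reagent (glyceraldehyde-3-phosphate), then 20 min with substrate and AmpLite Red detection. Fluorescence read at 525/598 nm; tests interference with the coupling assay, not aldolase inhibition.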
# TexasRed fluor: Texas Red fluorescence interference in TRb-SRC2 counter-screen | TRb/SRC2 Texas Red total fluorescence interference | actives 0.29% (n = 280,000) | Potency, µM (top dose mostly 106 µM), inactives show at the highest dose fluorescence change, negative = quenching | AID 1479; active = well fitted curve in either direction with a large enough effect; inconclusive = small, poorly fitted or top-dose-only effect; also: potency is read from the fitted curve at half-maximal effect; % is scaled to controls: 0 for no effect and ±100 for the full control effect
#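 Human TRb ligand-binding domain at 0.6 uM with 20 nM Texas Red SRC2 peptide in Tris buffer containing 1 uM T3 and 5% DMSO, incubated with compound 5 h at ambient temperature. Total fluorescence (555/632 nm) calculated as parallel + 2 × perpendicular.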
# HTT ATP protect: cytoprotection in Huntington HTT-Q103 PC12 cell model; PC12 HTT-Q103 induced, cytoprotection, ATP luminescence, 40 h; Potency, µM (top dose mostly 56.4 µM), inactives show cytoprotection (ATP increase), most hits filed as activators; actives 0.14% (n = 230,000); AID 1471; also: potency is read from the fitted curve at half-maximal effect; % of control where 0% means no effect; nearly all actives have a fitted effect of over 45% in size
#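 ATP quantification (ATPlite) reports survival of PC12 cells in which tebufenozide, 100 nM final, switches on Htt exon 1 with 103 glutamines linked to GFP; compounds are titrated.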
# JMJD2E inh: JMJD2E (human) inhibition. B2RXH2. JMJD2E catalytic domain, FDH-coupled NADH fluorescence (FDH is formaldehyde dehydrogenase). Potency, µM (top dose mostly 57.1 µM), without a hit: top-dose activity change, negative = inhibition, usual class: inhibitors. actives 1.6% (n = 230,000); active = well fitted inhibition curve with a large enough effect, not every such curve was filed as active; inconclusive = small, poorly fitted or top-dose-only effect, or another doubt; inactive = no such curve, though single readings can be large or run the other way;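 also: potency is read from the fitted curve at half-maximal effect; 0% = wells with enzyme and -100% = buffer wells without enzyme; nearly all actives have a fitted effect of over 50% in size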
# Target sequence (B2RXH2 1-337 limits assumed): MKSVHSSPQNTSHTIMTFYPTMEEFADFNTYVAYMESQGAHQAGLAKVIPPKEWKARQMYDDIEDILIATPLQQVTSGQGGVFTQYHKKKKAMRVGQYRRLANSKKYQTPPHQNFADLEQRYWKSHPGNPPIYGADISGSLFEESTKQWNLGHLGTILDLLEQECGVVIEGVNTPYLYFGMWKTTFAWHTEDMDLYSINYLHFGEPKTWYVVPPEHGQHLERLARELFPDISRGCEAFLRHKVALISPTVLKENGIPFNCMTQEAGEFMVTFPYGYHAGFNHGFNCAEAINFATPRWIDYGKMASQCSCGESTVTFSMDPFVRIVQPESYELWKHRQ
# Active calls of the source: *; ? = inconclusive; / = not tested or not shown; ! = not active in a repeat; [ ] = dose if it differs, or a comment. In the library only some 2% were active in any assay of this set; here they are far more common. Unless noted, calls follow the shape of the dose curve; as a rule, active = well fitted curve in the direction sought with a large enough effect; inconclusive = small, poorly fitted or top-dose-only effect, or another doubt; inactive = no such curve, though single readings can be large; an effect the other way counts as inactive or inconclusive.
SMILES,TRb SRC2 PPI,HttQ103 aggreg,Coupling enz,TexasRed fluor,HTT ATP protect,JMJD2E inh
Cc1cccc(NC(=S)NC(C)(C)CC(C)(C)C)c1,3.7%,?,1.5,-2.2%,8.91µM*,-7.9%
COc1cc(NC(=O)Nc2ccc3c(c2)OCO3)cc(OC)c1OC,0.8%,11.3%,4.0,-2.8%,6.3%,3.7%
NC(=O)c1csc(-c2ccncc2)n1,-14.7%,-14.2%,2.7,-0.1%,30.6%[10 µM],6.0%
C[C@@](N)(Cc1ccc(O)c(O)c1)C(=O)O,-1.5%,/,-10.9,?,-20.2%[40.3 µM],7.94µM*
NC(=O)C1CCN(C2=C(NS(=O)(=O)c3ccccc3)C(=O)c3ccccc3C2=O)CC1,1.6%,-18.9%[9.22 µM],-31.3*,-4.3%,-5.1%[10 µM],0.7%
COC(=O)C1=C(C(=O)OC)[C@@H]2N(Cc3ccccc3)c3ccccc3[C@@]23C[C@@H](C(=O)OC)N(S(=O)(=O)c2ccc(C)cc2)C3=N1,4.6%[11.2 µM],/,0.2,-2.9%[11.2 µM],16.0%[10 µM],-6.2%[11.4 µM]
COc1ccc(-n2ncc3c2ncn2nc(-c4ccc(OC)c(OC)c4)nc32)cc1,-2.7%,/,/,1.2%,/,/
CSCC[C@H](NC(=O)[C@H](Cc1ccccc1)NC(=O)[C@H](Cc1cnc[nH]1)NC(=O)CNC(=O)[C@@H](NC(=O)[C@H](C)NC(=O)[C@H](Cc1c[nH]c2ccccc12)NC(=O)[C@H](CCC(N)=O)NC(=O)[C@@H]1CCCN1C(=O)[C@@H](NC(=O)[C@@H]1CCC(=O)N1)C(C)C)C(C)C)C(N)=O,0.8%,/,1.7,-4.0%,/,/
CCc1ccc(NC(=O)CSc2c(C)cnc3c2c(=O)n(C)c(=O)n3C)cc1,-7.3%,/,/,1.1%,/,/
CN1c2cccc3cccc(c23)N(C)C1(C)C,-23.6%,8.0%,-33.2*,0.7%,-17.8%,?
Oc1c(C=C2N=c3ccccc3=N2)sc(=S)n1-c1ccccc1,-13.7%[53 µM],-10.1%,-2.0,31.6µM*[quencher],-15.5%[1.9 µM],3.0%
CSc1ccc(CCNC(=O)CN2C(=O)COc3ccc(S(=O)(=O)N4CCCC4)cc32)cc1,-21.5%,/,/,?,/,/
Cc1ccccc1CN1CCCN(CC(=O)Nc2ccc(F)cc2)S1(=O)=O,3.4%,/,/,-0.7%,/,/
C/C=C/C=C/CCCCCCCO,3.4%[201 µM],/,/,-4.8%[201 µM],/,/
CCCCN(Cc1cc2cc(C)ccc2[nH]c1=O)C(=O)c1ccccn1,-0.7%,-11.9%[9.22 µM],-4.5,-0.5%,-17.3%[10 µM],?
O=c1cc(C23CC4CC(CC(C4)C2)C3)[nH][nH]1,25.1µM*,30.8%,-21.4,4.7%,-5.0%,8.4%
CN1C=C/C(=C\c2cc[n+](C)c3ccccc23)c2ccccc21,-4.7%,7.08µM*,-62.3*,-1.5%,-184.4%,3.98µM*
Cc1ccc(-c2ccc(/C=C3/NC(=O)NC3=O)o2)cc1[N+](=O)[O-],4.4%,-14.6%,0.4,-4.3%,/,-1.6%
COc1ccc(Nc2ncc(C(=O)N3CCC(C(N)=O)CC3)c3ccccc23)cc1,1.9%,3.3%,-1.4,-1.3%,-0.8%,-1.7%
CCCCNc1cc(NC2CCCCC2)c2c3c(onc13)-c1ccccc1C2=O,5.2%,/,/,11.6%,/,/
Cc1ccc2cccc(Oc3ccc([N+](=O)[O-])cc3[N+](=O)[O-])c2n1,-0.1%,-2.0%,-29.2,-2.1%,/,-9.8%
COC(=O)CCC(=O)OC1(C)C(=O)C=C2C=C(C3CC3)N(Cc3ccc4c(c3)OCO4)C=C2C1=O (centres undefined),7.6%[11.2 µM],-18.0%[9.22 µM],-39.1*,-3.9%[11.2 µM],-19.7%[10 µM],15.8µM*!
O=C(Cn1ncc2c(Cl)cccc21)NCc1cccc(Cl)c1,-4.6%,/,/,1.1%,/,/
NC(N)=Nc1cc2ccccc2c2ccccc12,1.4%,21.4%[9.22 µM],-33.8*,1.7%,5.8%[10 µM],-29.9%
Cc1nc2cnc(Nc3ccccc3)nc2n(CCc2ccccc2)c1=O,/,/,5.5,/,-36.2%,/
SMILES,TRb SRC2 PPI,HttQ103 aggreg,Coupling enz,TexasRed fluor,HTT ATP protect,JMJD2E inh
CCCCC[C@H](O)c1cccc(OCc2ccc3ccccc3n2)c1,/,/,/,/,7.7%[1.9 µM],/
CC1CCCCN1c1ncnc(N)c1[N+](=O)[O-] (centres undefined),-4.0%,10µM*,2.1,-1.6%,10.8%,-0.2%
CCSCCc1nnc(NC(=O)Nc2cccc(C(F)(F)F)c2)s1,5.1%,11.2µM*,0.9,-1.6%,-11.1%[1.9 µM],6.9%
COC(=O)N1[C@H](C)C=C[C@]1(Cc1ccccc1)C(=O)NCc1ccc(N(C)C)cc1,-6.8%,/,-2.3,-3.6%,-50.1%,17.8µM*
COc1cc(/C=N/Nc2nc(C)cc(C)n2)ccc1OC(=O)c1ccco1,2.7%,7.6%,0.4,-0.5%,11.1%[10 µM],-8.6%
Nn1cnc2c([nH]c3ccccc32)c1=O,-19.8%[53 µM],-17.1%,8.4,1122µM*[quencher],-28.7%[1.9 µM],-5.1%
COc1ccc(CC(=O)Nc2cccc(-c3nnc(-c4cccc(C)c4)o3)c2)cc1OC,-1.7%,11.2µM*,0.4,-0.9%,-28.1%[10 µM],-18.8%
CCC(C)CC(C)CC(C)C(=O)/C=C(/O)C(C)CC(C)C/C=C/C(C)C(O)C(C)C(O)CC1CCC(C)(C)O1 (centres undefined),-0.1%,/,5.8,-0.9%,/,/
CC(=O)N(Cc1ccc(F)cc1)C1=C(NCc2ccccc2)C(=O)c2ccccc2C1=O,-8.6%,8.91µM*,-54.6*,-3.7%,-97.5%,?
Cc1cc(C(=O)O)ccc1-n1c(C)ccc1C,/,/,/,/,4.0%[0.074 µM],/
CCOC(=O)/C(C#N)=C/c1ccc(OC(=O)c2ccco2)c(OCC)c1,0.2%,8.91µM*,0.1,2.7%,18.0%[10 µM],-2.9%
COc1cccc(C2CC(C(F)(F)F)n3ncc(C(=O)NCc4ccco4)c3N2)c1 (centres undefined),-20.6%,2.82µM*,-1.7,0.3%,0.8%[0.074 µM],1.2%
CC(C)N=C(N)/N=C(\N)Nc1ccc(Cl)cc1,1.7%[53 µM],9.7%[20.6 µM],-0.1,-1.7%[53 µM],-4.4%[40.3 µM],4.3%[25.5 µM]
O=c1[nH]nc(CNc2ccc(O)cc2)c2ccccc12,28.2µM*,?,-49.5*,44.7µM*[fluorescent],-8.9%,?
CCCc1nnc(NC(=O)Cc2coc3ccc(C)cc23)s1,1.3%,/,/,-0.6%,/,/
N#Cc1c(N)sc(=S)c2c1CCN(Cc1ccccc1)C2,?,1.5%,-59.0*,?,1.3%[10 µM],?
